Sampled rows, rich in hits. Any-hit rate of the full collection: about 1.5%.
CCHF vOTU inh-1 = CCHFV vOTU protease inhibition | hit rate 0.55% among 370,000 | inhibition, % at 11.5 µM | Pep-AMC fluorescence; note: 0% = vehicle wells with enzyme and 100% = no enzyme wells
3CLpro inhibitor = SARS-CoV 3CLpro protease inhibition | recombinant SARS-CoV 3CLpro, quenched FRET peptide cleavage | inhibition, % at 6 µM | hit rate 0.14% among 290,000; in the data active = inhibition above about 12%
RecA intein inh = blocks M. tuberculosis RecA intein splicing; hit rate 0.75% among 290,000; inhibition, % (no concentration beside the values); cell-free RecA intein splicing, fluorescence; in the data active = inhibition above about 30%;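 note: 0% = vehicle wells and 100% = reference inhibitor control wells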
DUSP3 inh = blocks human VHR1 dual specificity phosphatase. hit rate 0.52% among 290,000. P51452. inhibition, % at 13.3 µM. recombinant VHR phosphatase, pNPP absorbance; in the data active = inhibition above about 50%
Target sequence (P51452 whole entry, looked up): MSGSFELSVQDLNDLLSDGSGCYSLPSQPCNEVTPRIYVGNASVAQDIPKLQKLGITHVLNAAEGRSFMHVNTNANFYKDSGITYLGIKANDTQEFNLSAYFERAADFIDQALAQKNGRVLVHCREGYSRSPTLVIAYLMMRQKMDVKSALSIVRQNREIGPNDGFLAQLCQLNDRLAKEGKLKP
CCHF vOTU inh-2 = CCHFV vOTU protease inhibition, confirmation. inhibition, % at 11.5 µM. shares compounds with CCHF vOTU inh-1. hit rate 17% among 1,900. Recombinant CCHFV vOTU, Pep-AMC fluorescence. AID 686976
The depositor's hits bear a star; . = no result shown. Cut-off read from the data, not from the text of the source, unless noted: active = inhibition above about 30%; inactive = the rest.

SMILES	CCHF vOTU inh-1	3CLpro inhibitor	RecA intein inh	DUSP3 inh	CCHF vOTU inh-2
COc1cc2c(cc1O)[C@@H]1Cc3ccc(OC)c(O)c3CN1CC2	105*	.	.	.	93*
CCO[C@H]1OC(C(=O)Nc2ccccc2)=C[C@@H](c2ccc(C(F)(F)F)cc2)[C@@H]1CCCO	32*	4	0	-2	7
Cc1nnc(N/N=C/c2ccc(-c3ccccc3F)o2)n1N	79*	6	2	30	5
CCc1cc(C(=O)O)c(NC(=O)/C=C/c2ccc(OC)c(OC)c2)s1	33*	6	-1	13	9
CCc1nnc(NS(=O)(=O)c2ccc(Nc3ccc([N+](=O)[O-])c4nonc34)cc2)s1	31*	6	30	22	6
CC1(C)CC(NC(=O)c2cc(S(=O)(=O)N3CCOCC3)c(Cl)cc2Cl)CC(C)(C)N1	7	.	-6	.	.
COC(=O)[C@]12C[C@H](CC(=O)NCC34CC5CC(CC(C5)C3)C4)C(=O)N(Cc3ccco3)C1=C[C@H](C(C)(C)C)O[C@@H]2C	26	.	.	.	.
CCOC(=O)[C@@H]1CSCCS(=O)(=O)N1Cc1ccccc1	0	.	.	.	.
CCOC(=O)c1ccc(NC(=O)CN2C(=O)CSCC2=O)cc1	7	11	2	7	.
CC(NC(=O)C(C)N1c2cccc3cccc(c23)S1(=O)=O)c1ccccc1 (stereo not given)	32*	5	-2	-8	-18
CC1=NN(c2ccccc2)C(=O)/C1=C/N(C)C	4	3	1	5	.
COc1ccc(NC(=O)COC(=O)c2cc(SC)ccc2Cl)c(OC)c1	30*	-9	0	13	-13
NC1=C(Cl)C(=O)c2ccccc2C1=O	81*	.	.	.	81*
CCCOc1ccc2oc(=O)c3c(c2c1)CCCN3C(=O)CN1CCN(C(=O)c2ccco2)CC1	.	-9	-3	13	.
CCN(CC)S(=O)(=O)c1ccc(N/N=C/c2ccccc2OCC(=O)O)c([N+](=O)[O-])c1	34*	4	0	6	8
O=C1CCn2c1c(O)c1ccccc1c2=O	95*	.	.	.	34*
COC1C(OC(=O)/C=C/C=C/C=C/C=C/C(=O)O)CCC2(CO2)C1C1(C)OC1CC=C(C)C (stereo not given) (tested in a mixture with another compound)	30*	.	.	.	3
CCN(c1ccccc1C)S(=O)(=O)c1cc2c3c(c1)CCC(=O)N3CCC2	11	-5	-4	-20	.
CCn1nc(NS(=O)(=O)c2ccccc2[N+](=O)[O-])c2cc3cccc(C)c3nc21	32*	7	-4	23	5
C=CCN1C(=O)c2ccc(C(=O)N(CC)CC(=O)Nc3ccc(OC)cc3)cc2C1=O	11	.	0	.	.
Cc1ccsc1/C=N\Nc1cn[nH]c(=O)c1Cl	30*	3	-2	-5	3
O=C(O)COc1ccccc1/C=N/Nc1ccc(S(=O)(=O)Nc2ccc(Cl)cc2)cc1[N+](=O)[O-]	37*	9	7	18	17
CC[C@H]1c2[nH]c3ccccc3c2C[C@@H]2C(=O)N(c3ccc(F)cc3)C(=O)N21	-4	.	4	.	.
Cn1c(N)c(C(=O)CCc2ccccc2)c(=O)n(C)c1=O	0	.	.	.	.
OC(c1ccc(Cl)c(Cl)c1)c1ncc(-c2ccc(C(F)(F)F)cc2)[nH]1 (stereo not given)	35*	.	.	.	-6
SMILES	CCHF vOTU inh-1	3CLpro inhibitor	RecA intein inh	DUSP3 inh	CCHF vOTU inh-2
Cc1ccc(N(C(=O)c2csnn2)C(C(=O)NC2CCCCC2)c2cccnc2)cc1 (stereo not given)	6	3	0	12	.
Cc1ccc(-c2nc(P(=O)(c3ccccc3)c3ccccc3)c(N3CCOCC3)o2)cc1	-4	4	10	2	.
Cc1csc(=O)n1CC(=O)OCC(=O)Nc1ccc(F)c(F)c1F	0	.	.	.	.
O=C(NC1CCc2ccccc21)c1cc(COc2ccc(F)cc2F)on1 (stereo not given)	35*	8	2	22	-16
COc1ccc(-c2c[n+]3c4n2CCCCC4=C(c2ccc(Br)cc2)C3)cc1	-6	3	24	10	.
COc1ccc(S(=O)(=O)NNC(=O)Nc2ccc(C)cc2C)c(OC)c1	4	-4	2	14	.
COCc1cc(N2CCN(C(=O)OC(C)(C)C)C[C@H]2C)ccc1N1C[C@@H](C)O[C@@H](C)C1	35*	.	.	.	-3
CCCCc1ccc(C2C(C#N)=C(N)SC(N)=C2C#N)s1	.	3	.	7	.
O=C1c2ccccc2-c2nccnc21	8	1	21	18	.
Cc1c(O)c2ccccc2n(-c2ccccc2)c1=O	3	.	0	.	.
Nc1ccnc(=O)[nH]1	-5	.	-1	.	.
CC(=O)c1cn(Cc2ccc(C#N)cc2)c2ccccc12	-14	0	7	22	.
CC(C)c1nnc(NC(=O)CCC(=O)NCc2ccccc2Cl)s1	3	-4	0	2	.
O=C(c1nc[nH]c1C(=O)N1CCc2ccccc2C1)N1CCc2ccccc2C1	43*	.	.	.	-3
CCN1C(=O)C(CC(=O)Nc2ccc(Br)cc2)N(CCCc2ccccc2)C1=S (stereo not given)	16	3	21	27	.
CCN1/C(=C\C=C(C(C)=O)C(C)=O)Sc2ccccc21	37*	2	-3	23	25
CCC(C)(C)n1nnnc1C(c1cccnc1)N1CCN(c2cccc(C(F)(F)F)c2)CC1 (stereo not given)	30*	-6	9	39	3
CN(C)c1ccc2c(O)cc(=O)n(C)c2c1	-24	6	-9	5	.
CN(C)CC(O)COc1cccc(OCC(O)CN(C)C)c1 (stereo not given)	1	-3	-4	9	.
CCOC(=O)C1CCCN(C(=O)c2cccc(S(=O)(=O)N(Cc3ccccc3)c3ccccc3OC)c2)C1 (stereo not given)	36*	.	11	.	-12
CN(C)C(=O)c1c2c(nc3ccccc13)-c1ccccc1CC2	33*	-3	-3	32	-21
O=C(Nc1nnc(SCC(=O)N2CCCCC2)s1)c1c(F)cccc1F	6	7	0	21	.
CC(=O)NC(Cc1ccc2c(c1)OCO2)C(=O)N1CCCN(C(C)=O)CC1 (stereo not given)	4	.	.	.	.
CCCc1nc2c([nH]1)c(=O)n(C)c(=O)n2C	32*	-4	0	60*	-29
[O-]/C(=C(\C(=S)Nc1cccc2ccccc12)[n+]1ccccc1)c1ccc(OC(F)F)cc1	3	7	.	13	.
Cc1cc(C)c(S(=O)(=O)NCC(c2ccco2)N2CCc3ccccc3C2)c(C)c1 (stereo not given)	30*	.	10	.	3
CC(C)C[C@H](NC(=O)c1nc[nH]c1C(=O)NCC(=O)OC(C)(C)C)C(=O)OCc1ccccc1	31*	.	0	-12	19
